Assay results as given in PubChem BioAssay AID1159580 (chemical genetic matrix, 2015).
Where “and” joins values, the source holds several entries; their conditions need not be identical. Equal values may be shown once. Out of some 5,500 compounds screened, about 2,000 (36%) were called active. Not shown: some 18% with an inconclusive outcome. This is one part of the list. A number with no mark means an inactive call. No stated cut-off is given here; in the data, active means normalized growth mostly below about 0.91 (no sharp cut-off); inconclusive means no clear call, values can overlap the other calls; inactive means mostly above about 0.92.

Assay: chemical genetic growth profiling, strain panel (AID 1159580);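 further: tested at 20 µM; growth read once vehicle control cultures reached saturation at 30 °C; 1 = growth at the plate median or of vehicle wells; lower values mean less growth of the strain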
Conditions: growth OD

Question: For `CN(C)CCOC(=O)COc1ccc(Cl)cc1`, which normalized growth (S. cerevisiae deletion strains, locus YKL009W, strain mrt4, hits give low values) is on record?
Answer: 1.04

Question: What about the normalized growth (S. cerevisiae deletion strains, locus YKL068W, hits give low values) of the same molecule?
Answer: 1

Question: And the normalized growth (S. cerevisiae deletion strains, locus YKL085W, strain MDH1 (second series), hits give low values)?
Answer: 1.01

Question: And the normalized growth (S. cerevisiae deletion strains, locus YKL085W, strain MDH1, hits give low values)?
Answer: 1.01

Question: And the normalized growth (S. cerevisiae deletion strains, locus YKL160W, strain elf1, hits give low values)?
Answer: 0.972

Question: What about the normalized growth (S. cerevisiae deletion strains, locus YKL190W, strain CNB1, hits give low values) of the same molecule?
Answer: 1.01

Question: And the normalized growth (S. cerevisiae deletion strains, locus YKR001C, strain vps1, hits give low values)?
Answer: 1.14 [resistant] (active)

Question: And the normalized growth (S. cerevisiae deletion strains, locus YKR026C, strain gcn3, hits give low values)?
Answer: 0.948

Question: And the normalized growth (S. cerevisiae deletion strains, locus YKR091W, strain srl3, hits give low values)?
Answer: 0.969

Question: What about the normalized growth (S. cerevisiae deletion strains, locus YLL001W, strain dnm1, hits give low values) of the same molecule?
Answer: 0.959

Question: What about the normalized growth (S. cerevisiae deletion strains, locus YLL026W, hits give low values) of the same molecule?
Answer: 0.969

Question: What about the normalized growth (S. cerevisiae deletion strains, locus YLL041C, strain sdh2, hits give low values) of the same molecule?
Answer: 0.961

Question: What about the normalized growth (S. cerevisiae deletion strains, locus YLR027C, strain aat2, hits give low values) of the same molecule?
Answer: 0.972

Question: What about the normalized growth (S. cerevisiae deletion strains, locus YLR039C, strain RIC1, hits give low values) of the same molecule?
Answer: 1.61 [resistant] (active)

Question: And the normalized growth (S. cerevisiae deletion strains, locus YLR058C, strain SHM2, hits give low values)?
Answer: 1.02

Question: And the normalized growth (S. cerevisiae deletion strains, locus YLR102C, strain apc9, hits give low values)?
Answer: 1.02

Question: What about the normalized growth (S. cerevisiae deletion strains, locus YLR113W, strain HOG1, hits give low values) of the same molecule?
Answer: 0.971

Question: And the normalized growth (S. cerevisiae deletion strains, locus YLR221C, strain rsa3, hits give low values)?
Answer: 0.987

Question: And the normalized growth (S. cerevisiae deletion strains, locus YLR258W, strain gsy2, hits give low values)?
Answer: 0.965

Question: And the normalized growth (S. cerevisiae deletion strains, locus YLR262C, strain YPT6 (second series), hits give low values)?
Answer: 1.08

Question: And the normalized growth (S. cerevisiae deletion strains, locus YLR262C, strain YPT6, hits give low values)?
Answer: 1.85 [resistant] (active)

Question: And the normalized growth (S. cerevisiae deletion strains, locus YLR268W, strain sec22, hits give low values)?
Answer: 1.15 [resistant] (active)

Question: What about the normalized growth (S. cerevisiae deletion strains, locus YLR320W, strain mms22, hits give low values) of the same molecule?
Answer: 1.01

Question: What about the normalized growth (S. cerevisiae deletion strains, locus YLR330W, strain CHS5, hits give low values) of the same molecule?
Answer: 1.02

Question: What about the normalized growth (S. cerevisiae deletion strains, locus YLR342W, strain FKS1 (second series), hits give low values) of the same molecule?
Answer: 0.953

Question: What about the normalized growth (S. cerevisiae deletion strains, locus YLR342W, strain FKS1, hits give low values) of the same molecule?
Answer: 0.97

Question: What about the normalized growth (S. cerevisiae deletion strains, locus YLR357W, strain rsc2, hits give low values) of the same molecule?
Answer: 1.01

Question: What about the normalized growth (S. cerevisiae deletion strains, locus YLR370C, strain arc18, hits give low values) of the same molecule?
Answer: 0.962

Question: What about the normalized growth (S. cerevisiae deletion strains, locus YLR371W, strain rom2, hits give low values) of the same molecule?
Answer: 1.02

Question: And the normalized growth (S. cerevisiae deletion strains, locus YLR384C, strain iki3, hits give low values)?
Answer: 0.983

Question: And the normalized growth (S. cerevisiae deletion strains, locus YLR418C, strain cdc73, hits give low values)?
Answer: 1.21 [resistant] (active)

Question: And the normalized growth (S. cerevisiae deletion strains, locus YML016C, strain PPZ1, hits give low values)?
Answer: 1.02

Question: And the normalized growth (S. cerevisiae deletion strains, locus YML032C, strain rad52, hits give low values)?
Answer: 1.07

Question: And the normalized growth (S. cerevisiae deletion strains, locus YML120C, strain ndi1, hits give low values)?
Answer: 0.966

Question: What about the normalized growth (S. cerevisiae deletion strains, locus YML124C, strain tub3, hits give low values) of the same molecule?
Answer: 1.04

Question: What about the normalized growth (S. cerevisiae deletion strains, locus YMR058W, strain fet3, hits give low values) of the same molecule?
Answer: 0.976

Question: And the normalized growth (S. cerevisiae deletion strains, locus YMR078C, strain ctf18, hits give low values)?
Answer: 1.05

Question: And the normalized growth (S. cerevisiae deletion strains, locus YMR125W, strain sto1, hits give low values)?
Answer: 0.965

Question: What about the normalized growth (S. cerevisiae deletion strains, locus YMR129W, hits give low values) of the same molecule?
Answer: 0.973

Question: And the normalized growth (S. cerevisiae deletion strains, locus YMR205C, strain PFK2, hits give low values)?
Answer: 0.986

Question: What about the normalized growth (S. cerevisiae deletion strains, locus YMR223W, strain ubp8, hits give low values) of the same molecule?
Answer: 1.04

Question: What about the normalized growth (S. cerevisiae deletion strains, locus YMR231W, strain pep5, hits give low values) of the same molecule?
Answer: 0.976

Question: And the normalized growth (S. cerevisiae deletion strains, locus YMR263W, strain SAP30, hits give low values)?
Answer: 1.05

Question: What about the normalized growth (S. cerevisiae deletion strains, locus YMR307W, strain GAS1, hits give low values) of the same molecule?
Answer: 0.963

Question: What about the normalized growth (S. cerevisiae deletion strains, locus YNL067W, strain RPL9B, hits give low values) of the same molecule?
Answer: 1.06

Question: And the normalized growth (S. cerevisiae deletion strains, locus YNL071W, strain lat1, hits give low values)?
Answer: 0.988

Question: What about the normalized growth (S. cerevisiae deletion strains, locus YNL128W, strain TEP1, hits give low values) of the same molecule?
Answer: 1.03

Question: And the normalized growth (S. cerevisiae deletion strains, locus YNL153C, strain GIM3, hits give low values)?
Answer: 1.03 and 0.882

Question: And the normalized growth (S. cerevisiae deletion strains, locus YNL175C, strain NOP13, hits give low values)?
Answer: 0.949

Question: And the normalized growth (S. cerevisiae deletion strains, locus YNL183C, strain NPR1, hits give low values)?
Answer: 0.962

Question: And the normalized growth (S. cerevisiae deletion strains, locus YNL197C, strain WHI3, hits give low values)?
Answer: 0.954

Question: And the normalized growth (S. cerevisiae deletion strains, locus YNL209W, strain ssb2, hits give low values)?
Answer: 0.974

Question: And the normalized growth (S. cerevisiae deletion strains, locus YNL224C, strain SQS1, hits give low values)?
Answer: 1.01

Question: What about the normalized growth (S. cerevisiae deletion strains, locus YNL233W, strain BNI4, hits give low values) of the same molecule?
Answer: 1.07

Question: What about the normalized growth (S. cerevisiae deletion strains, locus YNL248C, strain rpa49, hits give low values) of the same molecule?
Answer: 0.996

Question: What about the normalized growth (S. cerevisiae deletion strains, locus YNL250W, strain rad50, hits give low values) of the same molecule?
Answer: 1.01

Question: And the normalized growth (S. cerevisiae deletion strains, locus YNL271C, strain bni1, hits give low values)?
Answer: 1.04

Question: And the normalized growth (S. cerevisiae deletion strains, locus YNL298W, strain CLA4, hits give low values)?
Answer: 1.02

Question: What about the normalized growth (S. cerevisiae deletion strains, locus YNL307C, strain MCK1, hits give low values) of the same molecule?
Answer: 1.05

Question: And the normalized growth (S. cerevisiae deletion strains, locus YNL322C, strain KRE1 (second series), hits give low values)?
Answer: 0.977

Question: And the normalized growth (S. cerevisiae deletion strains, locus YNL322C, strain KRE1, hits give low values)?
Answer: 1.02

Question: And the normalized growth (S. cerevisiae deletion strains, locus YNR049C, strain mso1, hits give low values)?
Answer: 0.955

Question: And the normalized growth (S. cerevisiae deletion strains, locus YNR052C, strain pop2, hits give low values)?
Answer: 1.07

Question: And the normalized growth (S. cerevisiae deletion strains, locus YOL006C, strain TOP1, hits give low values)?
Answer: 1.01

Question: And the normalized growth (S. cerevisiae deletion strains, locus YOL012C, strain htz1)?
Answer: 1.88

Question: And the normalized growth (S. cerevisiae deletion strains, locus YOL147C, strain pex11, hits give low values)?
Answer: 1.03

Question: What about the normalized growth (S. cerevisiae deletion strains, locus YOR001W, strain rrp6, hits give low values) of the same molecule?
Answer: 0.947

Question: And the normalized growth (S. cerevisiae deletion strains, locus YOR061W, strain CKA2, hits give low values)?
Answer: 1.03

Question: And the normalized growth (S. cerevisiae deletion strains, locus YOR069W, strain VPS5, hits give low values)?
Answer: 1

Question: And the normalized growth (S. cerevisiae deletion strains, locus YOR070C, strain gyp1, hits give low values)?
Answer: 0.984

Question: What about the normalized growth (S. cerevisiae deletion strains, locus YOR080W, strain dia2, hits give low values) of the same molecule?
Answer: 0.952

Question: And the normalized growth (S. cerevisiae deletion strains, locus YOR083W, strain WHI5 (second series), hits give low values)?
Answer: 0.994

Question: What about the normalized growth (S. cerevisiae deletion strains, locus YOR083W, strain WHI5, hits give low values) of the same molecule?
Answer: 0.979

Question: What about the normalized growth (S. cerevisiae deletion strains, locus YOR106W, strain vam3, hits give low values) of the same molecule?
Answer: 1

Question: What about the normalized growth (S. cerevisiae deletion strains, locus YOR136W, strain idh2, hits give low values) of the same molecule?
Answer: 1.03

Question: And the normalized growth (S. cerevisiae deletion strains, locus YOR144C, strain elg1, hits give low values)?
Answer: 1.02

Question: And the normalized growth (S. cerevisiae deletion strains, locus YOR184W, strain ser1, hits give low values)?
Answer: 1.15 [resistant] (active)

Question: What about the normalized growth (S. cerevisiae deletion strains, locus YOR231W, strain MKK1, hits give low values) of the same molecule?
Answer: 1.05

Question: And the normalized growth (S. cerevisiae deletion strains, locus YOR265W, strain rbl2, hits give low values)?
Answer: 0.964

Question: And the normalized growth (S. cerevisiae deletion strains, locus YOR270C, strain vph1, hits give low values)?
Answer: 0.884

Question: What about the normalized growth (S. cerevisiae deletion strains, locus YOR290C, strain snf2, hits give low values) of the same molecule?
Answer: 0.962

Question: What about the normalized growth (S. cerevisiae deletion strains, locus YOR316C, strain cot1, hits give low values) of the same molecule?
Answer: 1.02

Question: And the normalized growth (S. cerevisiae deletion strains, locus YPL051W, strain arl3, hits give low values)?
Answer: 0.986

Question: And the normalized growth (S. cerevisiae deletion strains, locus YPL055C, strain LGE1, hits give low values)?
Answer: 1.06 and 1.03

Question: What about the normalized growth (S. cerevisiae deletion strains, locus YPL078C, strain atp4, hits give low values) of the same molecule?
Answer: 0.973

Question: And the normalized growth (S. cerevisiae deletion strains, locus YPL106C, strain sse1, hits give low values)?
Answer: 0.878

Question: What about the normalized growth (S. cerevisiae deletion strains, locus YPL240C, strain hsp82, hits give low values) of the same molecule?
Answer: 0.957

Question: What about the normalized growth (S. cerevisiae deletion strains, locus YPL241C, strain CIN2, hits give low values) of the same molecule?
Answer: 1.01

Question: And the normalized growth (S. cerevisiae deletion strains, locus YPL256C, strain CLN2, hits give low values)?
Answer: 1.1

Question: And the normalized growth (S. cerevisiae deletion strains, locus YPR119W, strain clb2, hits give low values)?
Answer: 1.03

Question: And the normalized growth (S. cerevisiae deletion strains, locus YPR141C, strain kar3, hits give low values)?
Answer: 1.02

Question: And the normalized growth (S. cerevisiae deletion strains, locus YPR163C, strain tif3, hits give low values)?
Answer: 1.06

Question: What about the normalized growth (S. cerevisiae deletion strains, locus YPR167C, strain met16, hits give low values) of the same molecule?
Answer: 1.05

Question: And the normalized growth (S. cerevisiae deletion strains, strain wtn01, hits give low values)?
Answer: 1.04

Question: And the normalized growth (S. cerevisiae strains, strain wild type, hits give low values)?
Answer: 1.03
